From PubChem BioAssay (EPA / NIEHS) come the findings set out here.

Structures are written as SMILES. Records with an inconclusive call do not appear. Calls of active or inactive are those of the source. The calls were made as follows, unless noted: active = hit-call score of the fitted dose curve at least 0.9, where 1 is the maximum; inconclusive = response in the unintended direction; inactive = score below 0.9.

The nature of experiment [1]: VALA_TUBHUV_Agonist_CellCount: Viability Assessment in the VALA Sciences human Umbilical Vein Endothelial Tubule Formation (TUBHUV) Agonism Assay (AID 2284309). The method, then:
VALA_TUBHUV_Agonist is a cell-based, multiplexed assay that uses human umbilical vein endothelial cells (HUVEC). Measurements were taken 72 hours after chemical dosing in a 96-well plate.VALA_TUBHUV_Agonist_CellCount is the one of two assay components measured from the VALA_TUBHUV_Agonist assay. It is designed to make measurements of viability, a form of viability reporter, as detected with fluorescence intensity signals by HCS Fluorescent Imaging technology. Data from the assay component VALA_TUBHUV_Agonist_CellCount was analyzed at the endpoint, VALA_TUBHUV_Agonist_CellCount, in the positive analysis fitting direction relative to DMSO as the negative control and baseline of activity. Using a type of viability reporter, loss-of-signal activity can be used to understand viability. To generalize the intended target to other relatable targets, this assay endpoint is annotated to the cell cycle intended target family, where the subfamily is cell count.
This HUVEC-HDF assay was designed to detect chemical suppression of tubulogenesis, i.e. antagonism. To measure tubulogenesis antagonism, HUVEC cells were co-cultured with HDF cells at a 1:3 ratio for 3-days in 10 ng/ml VEGF (i.e., favorable conditions with growth factors), then changed to assay medium containing 10 ng/ml VEGF and ToxCast compounds for an additional 3-day period. […]

Experiment [2] is described as follows: VALA_TUBHUV_Antagonist_CellCount: Viability Assessment in the VALA Sciences human Umbilical Vein Endothelial Tubule Formation (TUBHUV) Antagonism Assay (AID 2284310). The gist of the method:
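Read-out is imaged cell count after nuclear and CD31 staining, fitted against 0.1% DMSO vehicle. Compounds were added for 3 days, in 10 ng/ml VEGF assay medium, to HUVEC–HDF co-cultures pre-grown 3 days.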

Experiment [3] in a line: VALA_MIGHUV2_Bcatenin: VALA Sciences human Umbilical Vein Endothelial Cell Migration (MIGHUV) Assay, Nuclear Translocation of beta-Catenin after Recovery (AID 2284315). The gist of the method: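 Nuclear beta-catenin imaged by immunofluorescence with Hoechst counterstain in fixed HUVEC, 24 h after scratch wounding and chemical addition. Six-point concentration-response in triplicate; activity scored as signal increase over 0.1% DMSO vehicle.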

Experiment [4] can be described thus: VALA_MIGHUV2_WoundArea: VALA Sciences human Umbilical Vein Endothelial Cell Migration (MIGHUV) Assay, Area of Scratch Wound after Recovery (AID 2284316). The gist of the method: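 Wound-area endpoint read by fluorescence imaging of Hoechst-stained nuclei after a 24 h recovery period following scratch of HUVEC monolayers (9000 cells/well). Chemicals dosed within 30 min post-scratch, triplicate 6-point series, 0.1% DMSO vehicle; Cytochalasin D positive control.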

Experiment [5] is described as follows: VALA_TUBHUV_Antagonist_TubuleLength: VALA Sciences human Umbilical Vein Endothelial Tubule Formation (TUBHUV) Antagonism Assay (AID 2284325). The gist of the method:
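Tubule length was imaged via CD31 immunofluorescence after a further 3-day compound exposure in 10 ng/ml VEGF, following 3-day pre-culture of HUVEC with HDF at 1:3. Vehicle 0.1% DMSO; suramin (100 uM) inhibition control.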

Experiment [6] is described as follows: VALA_TUBHUV_Agonist_TubuleLength: VALA Sciences human Umbilical Vein Endothelial Tubule Formation (TUBHUV) Agonism Assay (AID 2284337). The gist of the method:
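Tubule length quantified by CD31 immunofluorescence imaging after fixation. HUVEC-HDF co-cultures (1:3) pre-grown 3 days with 10 ng/ml VEGF, then dosed 3 days in VEGF medium; 0.1 % DMSO vehicle baseline.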

Experiment [7] is described as follows: VALA_TUBIPS_Agonist_CellCount: Viability Assessment in the VALA Sciences human iPS-derived Endothelial Tubule Formation (TUBIPS) Agonism Assay (AID 2284338).
The subject of experiment [8] is Brachyury (BRA) Protein Expression, Deisenroth Lab, TBXT (gene 6862). The experiment is described as follows: CCTE_Deisenroth_DEVTOX-GLR_legacy_Bra: (Legacy) CCTE's DevTox GLR-Endo Assay Evaluation of Brachyury (BRA) Protein Expression, Deisenroth Lab (AID 2284329; active = hit-call score of the fitted dose curve at least 0.9, where 1 is the maximum; inactive = score below 0.9). The method, then: CCTE_Deisenroth_DEVTOX-GLR_legacy assay is a cell-based, multiplex-readout assay that uses RUES2-GLR, a human pluripotent cell line, with measurements taken at 48 hours after chemical dosing in a 384-well microplateCCTE_Deisenroth_DEVTOX-GLR_legacy_Bra is one of 4 assay components calculated from the CCTE_Deisenroth_DEVTOX-GLR_legacy assay that measures an increase in the percentage of cells in an […] state. It is designed to make measurements of inducible reporter a form of fluorescent protein induction as detected with optical fluorescence microscopy. Percentage Bra+ cells are determined by calculating the number of Bra+ cells divided by cell count. A cell is Bra+ if the cell Bra mean intensity is 5x BMAD above the pluripotent control median cell Bra mean. The assay endpoint was analyzed with bidirectional fitting with the 0.2% DMSO control median percent Bra in the DEVTOX-GLR assay subtracted.Data from the assay component CCTE_Deisenroth_DEVTOX-GLR_legacy_Bra was analyzed into 1 assay endpoint. This assay endpoint, CCTE_Deisenroth_DEVTOX-GLR_legacy_Bra, was analyzed in the positive analysis fitting direction relative to DMSO as the negative control and baseline activity. […] Furthermore, this assay endpoint can be referred to as a secondary readout, because this assay has produced multiple assay endpoints where this one serves as a measure of mesoderm differentiation. […]

The nature of experiment [9]: CCTE_Deisenroth_DEVTOX-GLR_legacy_CellCount: (Legacy) Viability Assessment in CCTE's DevTox GLR-Endo Assay, Deisenroth Lab (AID 2284331; active = hit-call score of the fitted dose curve at least 0.9, where 1 is the maximum; inactive = score below 0.9). To be noted: actives raise or lower the signal. The gist of the method:
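Nuclei count by fluorescence high-content imaging (5 fields/well) after 48 h differentiation of RUES2-GLR cells. Two exposures, 24 h apart; 1 nM - 200 uM series; n=4. Bidirectional fit vs DMSO.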

In the case of `Cc1ccc(N)cc1N`, the outcome in experiment [1], in experiment [2], in experiment [3], in experiment [4], in [5] and in experiment [7] was inactive. Further, the AC50 in experiment [6] was 7.57 µM (active).

Regarding `O=P1(N(CCCl)CCCl)NCCCO1` (centres undefined), the result in [8] and in experiment [9] was inactive.
